Data published in the supplement of paper PMC11732987, “Enantioselective OTUD7B fragment discovery through chemoproteomics screening and high-throughput optimisation” (Communications Chemistry, 2025).

How the values were obtained:
Assay in all cases: log2 ratio of Biotin-Ahx-Ub-VS probe labelling (fragment/DMSO); higher = less target engagement (more negative = stronger competition), active = hit call of the paper (q ≤ 0.05, log2 ratio ≤ -1)
Settings in all cases: compound concentration: 200 uM; treatment time: 3 h
[1] = molecular target: USP9X (UniProt Q93008)
Chain of USP9X (Q93008 whole entry, the tested form may be a part): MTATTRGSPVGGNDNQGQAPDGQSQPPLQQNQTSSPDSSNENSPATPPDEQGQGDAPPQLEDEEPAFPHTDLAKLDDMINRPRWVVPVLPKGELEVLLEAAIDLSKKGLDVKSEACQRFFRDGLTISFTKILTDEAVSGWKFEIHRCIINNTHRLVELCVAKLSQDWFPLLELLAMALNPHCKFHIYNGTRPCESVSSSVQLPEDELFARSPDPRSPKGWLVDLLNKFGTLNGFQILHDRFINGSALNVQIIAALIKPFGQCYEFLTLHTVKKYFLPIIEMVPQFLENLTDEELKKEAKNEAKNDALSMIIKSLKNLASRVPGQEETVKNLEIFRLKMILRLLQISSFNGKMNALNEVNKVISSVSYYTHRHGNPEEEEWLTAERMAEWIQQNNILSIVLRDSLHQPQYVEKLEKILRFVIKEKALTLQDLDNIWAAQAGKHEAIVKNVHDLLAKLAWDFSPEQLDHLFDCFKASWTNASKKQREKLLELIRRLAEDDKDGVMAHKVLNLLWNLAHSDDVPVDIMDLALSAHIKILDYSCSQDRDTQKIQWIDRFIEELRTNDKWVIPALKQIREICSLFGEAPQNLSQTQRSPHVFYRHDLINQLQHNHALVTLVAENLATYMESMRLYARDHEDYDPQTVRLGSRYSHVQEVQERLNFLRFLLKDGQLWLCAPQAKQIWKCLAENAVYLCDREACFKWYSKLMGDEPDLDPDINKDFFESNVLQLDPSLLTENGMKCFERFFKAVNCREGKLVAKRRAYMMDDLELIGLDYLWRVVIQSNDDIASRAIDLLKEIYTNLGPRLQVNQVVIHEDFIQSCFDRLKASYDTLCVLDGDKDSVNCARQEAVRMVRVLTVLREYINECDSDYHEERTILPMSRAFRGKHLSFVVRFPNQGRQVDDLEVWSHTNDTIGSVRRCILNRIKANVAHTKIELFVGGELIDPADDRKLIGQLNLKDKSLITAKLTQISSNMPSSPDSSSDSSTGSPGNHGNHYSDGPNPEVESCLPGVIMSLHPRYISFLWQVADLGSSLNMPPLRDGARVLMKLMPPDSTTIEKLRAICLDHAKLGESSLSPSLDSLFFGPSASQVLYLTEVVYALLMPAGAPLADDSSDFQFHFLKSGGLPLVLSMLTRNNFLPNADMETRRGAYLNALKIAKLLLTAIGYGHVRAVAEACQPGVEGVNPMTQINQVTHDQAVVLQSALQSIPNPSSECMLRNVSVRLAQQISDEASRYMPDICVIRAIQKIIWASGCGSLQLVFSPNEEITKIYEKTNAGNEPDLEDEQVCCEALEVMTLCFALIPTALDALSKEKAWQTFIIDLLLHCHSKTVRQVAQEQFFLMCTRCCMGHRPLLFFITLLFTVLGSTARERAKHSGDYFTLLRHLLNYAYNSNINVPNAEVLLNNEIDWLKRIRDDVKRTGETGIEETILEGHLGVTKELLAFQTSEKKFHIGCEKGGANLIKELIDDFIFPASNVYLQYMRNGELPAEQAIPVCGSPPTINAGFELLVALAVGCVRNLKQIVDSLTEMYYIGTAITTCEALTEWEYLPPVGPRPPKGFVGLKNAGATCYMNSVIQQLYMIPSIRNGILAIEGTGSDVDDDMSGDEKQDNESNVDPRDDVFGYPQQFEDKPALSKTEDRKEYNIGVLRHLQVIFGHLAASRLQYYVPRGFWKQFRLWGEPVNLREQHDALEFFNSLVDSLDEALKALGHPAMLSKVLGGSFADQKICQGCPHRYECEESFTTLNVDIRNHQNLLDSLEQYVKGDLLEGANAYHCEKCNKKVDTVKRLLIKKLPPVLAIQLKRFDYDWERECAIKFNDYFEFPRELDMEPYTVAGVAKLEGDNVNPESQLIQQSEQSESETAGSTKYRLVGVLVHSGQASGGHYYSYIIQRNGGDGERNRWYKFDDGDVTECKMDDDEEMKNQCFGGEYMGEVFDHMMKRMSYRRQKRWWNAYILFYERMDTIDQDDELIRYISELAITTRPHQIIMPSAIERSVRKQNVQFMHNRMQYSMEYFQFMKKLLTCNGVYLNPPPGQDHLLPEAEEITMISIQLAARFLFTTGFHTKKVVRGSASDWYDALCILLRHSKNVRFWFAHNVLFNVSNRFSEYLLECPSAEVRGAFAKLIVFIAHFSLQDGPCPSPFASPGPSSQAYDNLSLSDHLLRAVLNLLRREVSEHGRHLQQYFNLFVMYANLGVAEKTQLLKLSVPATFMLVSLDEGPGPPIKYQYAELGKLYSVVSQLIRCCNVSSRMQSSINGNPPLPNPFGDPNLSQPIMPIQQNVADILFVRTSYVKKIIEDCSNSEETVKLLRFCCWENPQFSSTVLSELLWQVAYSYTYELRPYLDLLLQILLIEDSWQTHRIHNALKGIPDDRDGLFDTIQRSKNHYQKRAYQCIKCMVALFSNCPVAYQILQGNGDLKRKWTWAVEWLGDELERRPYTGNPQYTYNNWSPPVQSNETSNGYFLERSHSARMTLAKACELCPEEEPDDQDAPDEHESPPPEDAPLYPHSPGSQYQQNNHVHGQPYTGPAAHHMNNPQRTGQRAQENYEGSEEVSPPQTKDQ
Procedure, shortened: (§1)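 HEK293T lysate in Tris/CHAPS/IGEPAL buffer with protease inhibitors (495 µg per sample) was given fragment at 200 µM or vehicle for 3 h, in triplicate. It then received Biotin-Ahx-Ub-VS at 0.5 µM final for 1 h. Labelled DUBs were NeutrAvidin-enriched, digested with LysC and trypsin, and run by diaPASEF LC-MS/MS. Values are average log2 fragment/vehicle ratios by unpaired t-test on global-median-normalised Spectronaut quantities of proteins with ≥2 unique peptides.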

[2] = molecular target: UniProt O00487
Chain of UniProt O00487 (O00487 whole entry): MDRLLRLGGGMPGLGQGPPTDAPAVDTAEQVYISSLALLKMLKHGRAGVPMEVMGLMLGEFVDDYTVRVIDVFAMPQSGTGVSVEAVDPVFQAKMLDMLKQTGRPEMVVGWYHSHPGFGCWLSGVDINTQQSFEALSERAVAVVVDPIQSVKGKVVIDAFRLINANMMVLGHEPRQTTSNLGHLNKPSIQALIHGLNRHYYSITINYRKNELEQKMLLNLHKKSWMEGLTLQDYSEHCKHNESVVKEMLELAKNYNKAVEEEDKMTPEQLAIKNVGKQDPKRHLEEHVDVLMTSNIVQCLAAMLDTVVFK
Procedure, shortened: as §1

[3] = molecular target: UniProt O00507
Procedure, shortened: as §1

[4] = molecular target: UniProt P51784
Chain of UniProt P51784 (P51784 whole entry): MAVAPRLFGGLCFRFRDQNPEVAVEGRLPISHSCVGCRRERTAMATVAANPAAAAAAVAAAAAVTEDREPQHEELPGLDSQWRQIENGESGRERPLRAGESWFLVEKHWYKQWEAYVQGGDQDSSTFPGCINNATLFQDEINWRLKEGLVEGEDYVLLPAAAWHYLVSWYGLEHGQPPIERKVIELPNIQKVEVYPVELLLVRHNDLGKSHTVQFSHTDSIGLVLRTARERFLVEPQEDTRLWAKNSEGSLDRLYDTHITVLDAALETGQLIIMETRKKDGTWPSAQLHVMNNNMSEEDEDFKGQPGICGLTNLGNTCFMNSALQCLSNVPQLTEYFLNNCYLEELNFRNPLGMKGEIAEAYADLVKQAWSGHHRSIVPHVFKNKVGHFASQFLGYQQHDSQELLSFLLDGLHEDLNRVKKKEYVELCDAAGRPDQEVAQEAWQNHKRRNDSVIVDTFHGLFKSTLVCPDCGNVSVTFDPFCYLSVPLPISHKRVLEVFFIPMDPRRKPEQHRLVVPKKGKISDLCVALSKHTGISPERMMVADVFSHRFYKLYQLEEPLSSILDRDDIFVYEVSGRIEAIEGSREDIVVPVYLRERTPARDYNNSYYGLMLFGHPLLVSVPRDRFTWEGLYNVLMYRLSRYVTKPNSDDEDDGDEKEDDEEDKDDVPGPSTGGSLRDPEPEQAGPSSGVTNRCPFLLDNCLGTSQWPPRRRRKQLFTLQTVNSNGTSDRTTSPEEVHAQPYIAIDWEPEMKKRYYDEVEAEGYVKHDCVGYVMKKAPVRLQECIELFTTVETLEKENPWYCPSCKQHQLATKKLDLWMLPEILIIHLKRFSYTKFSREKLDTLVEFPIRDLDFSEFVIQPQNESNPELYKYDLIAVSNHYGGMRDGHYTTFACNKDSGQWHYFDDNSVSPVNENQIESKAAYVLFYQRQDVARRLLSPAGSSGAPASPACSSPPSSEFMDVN
Procedure, shortened: as §1

[5] = molecular target: T1, UniProt Q5T2D3
T1 sequence (whole entry): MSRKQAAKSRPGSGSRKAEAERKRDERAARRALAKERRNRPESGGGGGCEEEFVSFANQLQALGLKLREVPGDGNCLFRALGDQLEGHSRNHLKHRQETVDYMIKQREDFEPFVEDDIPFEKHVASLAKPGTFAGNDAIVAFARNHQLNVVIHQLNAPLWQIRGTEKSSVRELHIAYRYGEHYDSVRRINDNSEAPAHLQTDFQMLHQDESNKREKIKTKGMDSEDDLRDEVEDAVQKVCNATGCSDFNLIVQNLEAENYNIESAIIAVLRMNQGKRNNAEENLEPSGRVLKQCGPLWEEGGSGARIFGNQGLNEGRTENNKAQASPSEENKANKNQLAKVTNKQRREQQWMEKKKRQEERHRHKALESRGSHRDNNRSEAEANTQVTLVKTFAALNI
Procedure, shortened: as §1

[6] = molecular target: T2, UniProt Q8TE49
T2 sequence (whole entry): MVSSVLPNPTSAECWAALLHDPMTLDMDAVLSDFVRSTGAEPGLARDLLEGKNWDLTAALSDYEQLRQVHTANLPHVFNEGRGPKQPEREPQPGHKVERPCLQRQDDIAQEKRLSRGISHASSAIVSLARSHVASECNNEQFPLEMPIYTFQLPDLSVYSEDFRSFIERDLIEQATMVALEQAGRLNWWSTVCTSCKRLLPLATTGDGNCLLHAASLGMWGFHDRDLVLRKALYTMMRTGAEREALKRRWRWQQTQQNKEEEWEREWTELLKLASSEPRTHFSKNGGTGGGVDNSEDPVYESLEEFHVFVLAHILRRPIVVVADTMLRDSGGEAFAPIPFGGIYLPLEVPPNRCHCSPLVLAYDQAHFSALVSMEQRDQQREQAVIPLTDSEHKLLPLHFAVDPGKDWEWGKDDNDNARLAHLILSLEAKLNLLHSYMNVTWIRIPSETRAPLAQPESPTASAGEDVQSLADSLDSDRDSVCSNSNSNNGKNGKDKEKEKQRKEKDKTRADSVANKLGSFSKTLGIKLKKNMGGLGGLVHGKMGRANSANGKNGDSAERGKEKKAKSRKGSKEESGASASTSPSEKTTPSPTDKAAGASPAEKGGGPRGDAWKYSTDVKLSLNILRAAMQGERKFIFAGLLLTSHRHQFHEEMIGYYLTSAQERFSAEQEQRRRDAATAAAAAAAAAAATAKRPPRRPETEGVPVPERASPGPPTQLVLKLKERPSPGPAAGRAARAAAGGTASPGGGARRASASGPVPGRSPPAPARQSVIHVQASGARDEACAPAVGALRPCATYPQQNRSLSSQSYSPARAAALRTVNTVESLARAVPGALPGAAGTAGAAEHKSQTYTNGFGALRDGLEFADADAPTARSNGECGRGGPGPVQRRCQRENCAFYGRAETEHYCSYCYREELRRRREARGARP
Procedure, shortened: as §1

[7] = molecular target: T3, UniProt Q9P2H5
T3 sequence (whole entry): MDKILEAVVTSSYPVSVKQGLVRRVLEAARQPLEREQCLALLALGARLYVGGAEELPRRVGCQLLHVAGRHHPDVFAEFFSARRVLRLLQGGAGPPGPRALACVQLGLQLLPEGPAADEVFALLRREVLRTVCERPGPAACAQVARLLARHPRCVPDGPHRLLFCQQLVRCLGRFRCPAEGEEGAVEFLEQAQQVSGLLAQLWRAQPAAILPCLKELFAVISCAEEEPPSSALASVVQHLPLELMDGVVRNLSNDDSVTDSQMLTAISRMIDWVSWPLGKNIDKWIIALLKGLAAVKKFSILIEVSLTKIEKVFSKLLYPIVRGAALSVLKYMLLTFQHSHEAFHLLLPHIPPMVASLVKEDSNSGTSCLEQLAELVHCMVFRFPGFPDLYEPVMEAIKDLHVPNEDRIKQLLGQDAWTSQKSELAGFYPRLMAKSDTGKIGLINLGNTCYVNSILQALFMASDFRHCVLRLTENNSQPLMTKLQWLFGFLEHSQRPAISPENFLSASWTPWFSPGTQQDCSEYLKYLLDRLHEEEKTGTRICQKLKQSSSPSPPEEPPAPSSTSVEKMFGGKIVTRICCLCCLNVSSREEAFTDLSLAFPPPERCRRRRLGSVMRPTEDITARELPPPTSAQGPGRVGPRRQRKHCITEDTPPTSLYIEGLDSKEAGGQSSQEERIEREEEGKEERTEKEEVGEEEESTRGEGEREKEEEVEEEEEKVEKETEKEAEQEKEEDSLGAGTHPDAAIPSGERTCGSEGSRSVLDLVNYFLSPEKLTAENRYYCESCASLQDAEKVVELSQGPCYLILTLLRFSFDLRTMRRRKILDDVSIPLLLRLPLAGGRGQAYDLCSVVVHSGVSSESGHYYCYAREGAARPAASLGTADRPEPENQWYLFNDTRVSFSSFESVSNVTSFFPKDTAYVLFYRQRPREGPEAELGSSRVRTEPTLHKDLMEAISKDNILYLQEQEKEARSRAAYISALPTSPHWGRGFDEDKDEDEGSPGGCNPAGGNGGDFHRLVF
Procedure, shortened: as §1

[8] = molecular target: T4, UniProt Q9UGI0
T4 sequence (whole entry): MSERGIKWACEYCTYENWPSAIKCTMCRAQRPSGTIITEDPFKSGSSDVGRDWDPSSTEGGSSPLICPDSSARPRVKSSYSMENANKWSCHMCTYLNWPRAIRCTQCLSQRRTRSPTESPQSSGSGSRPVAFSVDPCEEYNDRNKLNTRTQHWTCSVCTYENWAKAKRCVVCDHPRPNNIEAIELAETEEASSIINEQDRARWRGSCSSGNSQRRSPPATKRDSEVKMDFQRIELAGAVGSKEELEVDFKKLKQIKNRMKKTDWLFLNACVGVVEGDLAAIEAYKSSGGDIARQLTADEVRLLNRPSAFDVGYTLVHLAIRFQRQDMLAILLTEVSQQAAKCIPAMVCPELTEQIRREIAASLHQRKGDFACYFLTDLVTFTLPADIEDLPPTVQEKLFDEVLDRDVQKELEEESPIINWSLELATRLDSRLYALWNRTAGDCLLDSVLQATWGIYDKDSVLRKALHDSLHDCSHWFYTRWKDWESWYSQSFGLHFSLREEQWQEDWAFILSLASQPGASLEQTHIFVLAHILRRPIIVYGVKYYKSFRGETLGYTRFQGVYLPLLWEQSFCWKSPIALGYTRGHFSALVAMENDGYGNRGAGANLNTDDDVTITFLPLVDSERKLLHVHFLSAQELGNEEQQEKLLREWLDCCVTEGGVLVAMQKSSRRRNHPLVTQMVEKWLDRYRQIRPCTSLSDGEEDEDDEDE
Procedure, shortened: as §1

[9] = molecular target: T5, YOD1 (UniProt Q5VVQ6)
T5 sequence (whole entry): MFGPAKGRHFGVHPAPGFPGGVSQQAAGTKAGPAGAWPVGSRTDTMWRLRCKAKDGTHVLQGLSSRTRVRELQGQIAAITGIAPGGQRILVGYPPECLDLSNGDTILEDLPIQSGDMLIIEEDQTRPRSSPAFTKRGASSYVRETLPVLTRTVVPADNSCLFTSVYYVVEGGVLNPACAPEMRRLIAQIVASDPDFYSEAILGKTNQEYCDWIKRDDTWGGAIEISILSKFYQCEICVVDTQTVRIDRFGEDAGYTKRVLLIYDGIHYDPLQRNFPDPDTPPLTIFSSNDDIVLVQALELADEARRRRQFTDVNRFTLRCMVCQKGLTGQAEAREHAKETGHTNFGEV
Procedure, shortened: as §1

Measured: log2 ratio of Biotin-Ahx-Ub-VS probe labelling

O=C(CCl)N1CC=C(c2c[nH]c3ccccc23)CC1
active: [3] -1.28 | [8] -1.14
inactive: [1] -0.82 | [2] -0.0429 | [4] -0.291 | [5] -0.405 | [6] -0.72 | [7] -0.734 | [9] -0.219
